Some test systems named below: HCT-15 colon; HT29 colon; SNB-75 CNS; SNB-19 CNS; U251 CNS; PC-3 prostate; SK-MEL-5 melanoma; UACC-62 melanoma; LOX IMVI melanoma; SK-MEL-28 melanoma; SK-MEL-2 melanoma; EKVX NSCLC; SN12C renal; UO-31 renal; TK-10 renal; ACHN renal; CAKI-1 renal; A498 renal; CCRF-CEM leukemia; MOLT-4 leukemia.
Common to all, as to assay: NCI-60 one-dose screen, 48 h (100 = growth as untreated, 0 = no growth, -100 = all killed)
Conditions in all cases: 10 µM

Compounds without any hit were thinned out: in the full panel of roughly 83,000, 20% have a hit.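 Single-concentration screen, 48 h exposure, 96-well plates. Endpoint: percent growth. Below 10 = active.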 Values without a mark were called inactive. Calls of active or inactive are those of the source.

As for `CC1=C(C(=O)OC(C)C)C(c2ccc(O)cc2)NC(=S)N1` (stereo not given), the growth in the test on HCT-15 colon was 102%; in the test on HT29 colon, 108%; in the test on SNB-75 CNS, 217%; with SNB-19 CNS it was 101%; in the test on U251 CNS, 102%; in the test with PC-3 prostate it was 94.7%. For the same molecule, the growth in the test with SK-MEL-5 melanoma is 106%; in the test on UACC-62 melanoma it was 93.4%; in the test on LOX IMVI melanoma, 94.4%; in the test with SK-MEL-28 melanoma, 109%; with SK-MEL-2 melanoma it was 99.2%; with EKVX NSCLC it was 92.5%. In addition, the growth with SN12C renal is 105%; in the test on UO-31 renal it was 96.2%; with TK-10 renal, 95.5%; in the test with ACHN renal, 109%; with CAKI-1 renal, 98%; with A498 renal, 138%. Besides, the growth was 101% with CCRF-CEM leukemia and 94.8% in the test on MOLT-4 leukemia.
Consider `Brc1ccc(/C=N/Nc2ncnc3sc4c(c23)CCN(Cc2ccccc2)C4)cc1`, for which the growth is 58.3% in the test with HCT-15 colon; 4.77% (active) in the test with HT29 colon; -7.37% (active) with SNB-75 CNS; 99.9% in the test on SNB-19 CNS; 61.1% with U251 CNS; 61.6% in the test with PC-3 prostate. Besides, the growth in the test with SK-MEL-5 melanoma is 94.8%; in the test on UACC-62 melanoma, 90.3%; with LOX IMVI melanoma, 46.9%; with SK-MEL-28 melanoma, 41.9%; in the test with SK-MEL-2 melanoma, 112%; with EKVX NSCLC, 94.2%. Further, the growth was 64.4% with SN12C renal; 73.9% in the test on UO-31 renal; 125% with TK-10 renal; 56.5% in the test with ACHN renal; 70% in the test with CAKI-1 renal; 117% in the test on A498 renal. Besides, the growth in the test with CCRF-CEM leukemia was 22.5%; in the test with MOLT-4 leukemia, 46.2%.
Turning to `CCCCSc1nc(Nc2ccc(/C(C)=N/NC(N)=S)cc2)c(C#N)c(-c2ccc(OC)cc2)n1`, the growth was 75.9% in the test on HCT-15 colon; 86.7% in the test with HT29 colon; 37.7% in the test with SNB-75 CNS; 63.8% in the test with SNB-19 CNS; 22.8% with U251 CNS; 85.2% in the test with PC-3 prostate. Further, the growth is 46.2% in the test with SK-MEL-5 melanoma; 44.7% with UACC-62 melanoma; -10.1% (active) in the test on LOX IMVI melanoma; 90.5% in the test with SK-MEL-28 melanoma; 104% with SK-MEL-2 melanoma; 79.4% in the test on EKVX NSCLC. In addition, the growth in the test with SN12C renal was 7.27% (active); in the test on UO-31 renal it was -19.7% (active); with TK-10 renal, -0.624% (active); in the test with ACHN renal, 55.2%; with CAKI-1 renal, 51.6%; in the test on A498 renal it was 32.2%. Moreover, the growth is 86.2% in the test with CCRF-CEM leukemia and 67.7% in the test on MOLT-4 leukemia.
Turning to `O=C(Cc1ccc2c(c1)CN(C1CCC(=O)NC1=O)C2=O)NCCc1ccccc1` (stereo not given), the growth was -0.692% (active) in the test on HCT-15 colon; 31.3% with HT29 colon; 1.96% (active) in the test with SNB-75 CNS; 15.6% with SNB-19 CNS; 67.8% in the test with U251 CNS; 11.9% with PC-3 prostate. For the same molecule, the growth in the test with SK-MEL-5 melanoma is -54.2% (active); in the test with UACC-62 melanoma, 53.7%; with LOX IMVI melanoma, 81.2%; in the test with SK-MEL-28 melanoma, 37.4%; in the test on SK-MEL-2 melanoma, 26%; in the test on EKVX NSCLC, 67.2%. Besides, the growth is 8.84% (active) in the test with SN12C renal; -10.4% (active) in the test with UO-31 renal; 45.8% with TK-10 renal; 48.9% in the test with ACHN renal; 63.6% with CAKI-1 renal; 1.53% (active) in the test on A498 renal. Besides, the values for the growth in the test on CCRF-CEM leukemia and in the test with MOLT-4 leukemia were 10.6% and -13.2% (active), respectively.
In the case of `O=C(CSc1nnc(-c2ccc3nc(-c4ccccc4)[nH]c3c2)o1)Nc1ccc(Br)cc1`, the growth is 38.1% in the test with HCT-15 colon; 64.9% in the test on HT29 colon; 99.1% with SNB-75 CNS; 49.7% in the test with SNB-19 CNS; 11.5% in the test with U251 CNS; 61.4% in the test with PC-3 prostate. For the same molecule, the growth with SK-MEL-5 melanoma is 86.9%; with UACC-62 melanoma it was 59.8%; in the test on LOX IMVI melanoma, -4.8% (active); in the test on SK-MEL-28 melanoma it was 76.9%; in the test with SK-MEL-2 melanoma, 81.2%; with EKVX NSCLC it was 81.4%. Also, the growth in the test with SN12C renal was 45.8%; in the test on UO-31 renal, 74.4%; in the test with TK-10 renal, 81.3%; with ACHN renal, 63%; in the test on CAKI-1 renal it was 76.2%; with A498 renal it was 101%. The growth with CCRF-CEM leukemia is 39.4%; with MOLT-4 leukemia, 16.8%.
As to `CSc1nc(-c2cccc(C)c2)c2cc(-c3ccccc3)n(C)c2n1`, the growth in the test on HCT-15 colon was 15.3%; in the test on HT29 colon, 9.09% (active); in the test with SNB-75 CNS, -2% (active); in the test on SNB-19 CNS, 30.2%; with U251 CNS it was 17.4%; in the test with PC-3 prostate it was 21.7%. The growth in the test on SK-MEL-5 melanoma was -44.7% (active); with UACC-62 melanoma it was 11.1%; in the test on LOX IMVI melanoma, 21.4%; with SK-MEL-28 melanoma, 34.7%; in the test on SK-MEL-2 melanoma, 12.2%; with EKVX NSCLC it was 18.4%. Further, the growth in the test with SN12C renal was 20%; in the test on UO-31 renal, 29.8%; with TK-10 renal, 58.1%; in the test with ACHN renal it was 32.4%; with CAKI-1 renal, 26.2%; in the test on A498 renal, 65.5%. In addition, the growth in the test on CCRF-CEM leukemia was 17.5%; in the test on MOLT-4 leukemia it was 16.8%.
Regarding `CC(=O)c1ccc(Nc2nc(SC(C)C)nc(-c3ccccc3)c2C#N)cc1`, the growth is 48.7% in the test with HCT-15 colon; 48.1% in the test on HT29 colon; 42.3% in the test on SNB-75 CNS; -20% (active) with SNB-19 CNS; 10.2% with U251 CNS; 71.9% with PC-3 prostate. Besides, the growth is 38.1% in the test with SK-MEL-5 melanoma; 77.9% in the test with UACC-62 melanoma; 0.768% (active) in the test on LOX IMVI melanoma; 31.3% in the test on SK-MEL-28 melanoma; 111% in the test with SK-MEL-2 melanoma; 39.7% in the test with EKVX NSCLC. In addition, the growth in the test on SN12C renal was 10.9%; in the test with UO-31 renal it was -53.6% (active); in the test with TK-10 renal, 6.61% (active); in the test with ACHN renal, -56.9% (active); in the test on CAKI-1 renal it was 8.35% (active); in the test with A498 renal it was 94.7%. Moreover, the growth in the test with CCRF-CEM leukemia is 97.5%; with MOLT-4 leukemia it was 82.9%.
For the molecule `Cc1ccc(-c2cc(C(=O)N=Nc3c(O)[nH]c4ccc(Br)cc34)c3ccccc3n2)cc1`, the growth in the test on HCT-15 colon is 8.77% (active); in the test on HT29 colon, 42.1%; in the test on SNB-75 CNS, 102%; with SNB-19 CNS, 61.1%; with U251 CNS, 21.7%; with PC-3 prostate it was 52.9%. The growth in the test on SK-MEL-5 melanoma is 96.7%; with UACC-62 melanoma, 60.6%; in the test on LOX IMVI melanoma, 25.3%; in the test with SK-MEL-28 melanoma it was 84.4%; in the test on SK-MEL-2 melanoma, 104%; in the test with EKVX NSCLC, 60.6%. The growth is 48.6% in the test with SN12C renal; 52.2% with UO-31 renal; 119% in the test with TK-10 renal; 52.3% with ACHN renal; 73.6% in the test on CAKI-1 renal; 125% in the test on A498 renal. For the same molecule, the figures for the growth in the test with CCRF-CEM leukemia and in the test on MOLT-4 leukemia were 26.8% and 14.9%, respectively.

For the origin of these results see PubChem BioAssay (NCI).
